In PubChem BioAssay one finds composite z-score and z-score data, which are given here for 5 compounds.

In experiment [1] the test system is Wnt5a (protein binding on small-molecule microarray). In words: small molecules binding Wnt5a protein – biophysical, small-molecule microarray, 635/667 nm fluorescence, primary screen (AID 1142).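 Also: fluorescence read at 667 nm with signal to noise per printed feature.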 To be noted: 635 nm fluorescence, higher = more signal.
A short description of experiment [2]: ATP-based viability of Huh7 replicon cells – cell-based, CellTiter-Glo luminescence, basal, 48 h, cytotoxicity control for HCV replication inhibitor project, primary screen (AID 1143).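 Also: Huh7 hepatoma cells carrying a hepatitis C replication reporter with no stimulus; test concentration not given here.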 To be noted: higher = more signal, called active from +8 up or from −8 down.
A short description of experiment [3]: Pseudomonas biofilm growth suppression – PAO1 strain, BacTiter-Glo luminescence, LB-PBS, primary screen (AID 1144). To be noted: P. aeruginosa PAO1 biofilm, 12 h, higher = more signal.
Experiment [4] is described as follows: basal CRE-LacZ reporter activity in PC12 – cell-based, unstimulated, primary screen (AID 1145). To be noted: no forskolin, luminescence, 4.5 h, higher = more signal, called active from +8 up or from −8 down.
Experiment [5] in a line: forskolin-driven CRE-LacZ activity in PC12 – cell-based, CRE-LacZ reporter, forskolin-stimulated, primary screen (AID 1146).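 Also: PC12 cells with 6xCRE LacZ reporter stimulated by forskolin 10 µM; beta-galactosidase reporter signal reflecting CREB driven transcription.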 To be noted: luminescence, 4.5 h, higher = more signal, called active from +8 up or from −8 down.
Experiment [6] has as its target Streptavidin (Streptomyces avidinii) (UniProt P22629). In words: compounds binding control protein streptavidin – biophysical, small-molecule microarray, 635/667 nm fluorescence, artefact control for SMM compound annotation, primary screen (AID 1147).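 Also: signal reflects streptavidin binding to arrayed compounds as a control protein.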 To be noted: higher = more signal.
A short description of experiment [7]: probe aInhba binding on compound microarray – biochemical, small-molecule microarray, 635/667 nm fluorescence, primary screen (AID 1148).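 Also: score merges 667nm spot fluorescence with signal-to-noise for antibody binding to printed compounds.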 To be noted: higher = more signal.
In experiment [8] the target is Torsin-1A (Homo sapiens) (UniProt O14656). In words: TOR1A wild-type binding on microarray – cell lysate, small-molecule microarray, lysate, 635/667 nm, primary screen (AID 1149). To be noted: COS7 hTOR1A-WT lysate, 635 nm fluorescence, higher = more signal.
Torsin-1A (Homo sapiens), sequence (O14656 whole entry, looked up): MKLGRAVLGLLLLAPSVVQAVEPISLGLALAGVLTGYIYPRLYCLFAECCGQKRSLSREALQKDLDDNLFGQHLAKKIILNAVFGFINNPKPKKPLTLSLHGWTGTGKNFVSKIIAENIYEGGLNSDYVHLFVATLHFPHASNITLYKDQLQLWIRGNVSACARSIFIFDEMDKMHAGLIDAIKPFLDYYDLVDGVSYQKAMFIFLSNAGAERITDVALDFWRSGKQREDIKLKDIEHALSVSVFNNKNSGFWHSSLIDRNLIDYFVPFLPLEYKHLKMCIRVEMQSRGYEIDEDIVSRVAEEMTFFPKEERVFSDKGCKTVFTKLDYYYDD
The target is the same in experiment [9]. Kind of experiment: torsin A mutant lysate binding on microarrays – cell lysate, small-molecule microarray, COS7 lysate, 635/667 nm fluorescence, primary screen (AID 1150).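 Also: score pools 667 nm emission and signal to noise measuring lysate protein binding.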 To be noted: COS7 hTOR1A mutant lysate, 635 nm fluorescence, higher = more signal.
Experiment [10] concerns Sonic hedgehog protein (Shh). Kind of experiment: Sonic hedgehog microarray binding compounds – biochemical, small-molecule microarray, 635/667 nm fluorescence, primary screen (AID 1151).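 Also: Shh protein binding to compounds spotted on small-molecule microarray slides; score combines spot fluorescence intensity with signal-to-noise across triplicate slides.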 To be noted: 635 nm fluorescence, higher = more signal.
The nature of experiment [11]: optical density shifts of acrAB sulA E. coli – strain DRC41, OD650, 48 h, E. coli filamentation inducer project, primary screen (AID 1152).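 Also: E. coli MC1000 strain DRC41 lacking acrAB efflux pump and sulA.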 To be noted: higher = more signal, called active from +8 up or from −8 down.
The nature of experiment [12]: probe aLefty1 binding on compound microarray – biochemical, small-molecule microarray, 635/667 nm fluorescence, primary screen (AID 1153).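 Also: score merges spot fluorescence with signal-to-noise ratio from the scanned slide images.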 To be noted: higher = more signal.
Experiment [13] is described as follows: plasmodial surface anion channel blockers, osmotic lysis – cell-based, P. falciparum Indochina, OD700, 1 h, primary screen (AID 1154). To be noted: P. falciparum Indochina infected RBC osmotic lysis, higher = more signal, called active from +8 up or from −8 down.
Experiment [14] in a line: plasmodial surface anion channel blockers, osmotic lysis – cell-based, P. falciparum Indochina, OD700, 2 h, primary screen (AID 1155).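 Also: lysis reports solute entry through the parasite surface anion channel PSAC.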 To be noted: P. falciparum Indochina infected erythrocytes, higher = more signal, called active from +8 up or from −8 down.
A short description of experiment [15]: changes in parasitized red cell lysis, either direction – P. falciparum Indochina, OD700, 3 h, PSAC antagonist project, primary screen (AID 1156). To be noted: P. falciparum-infected erythrocytes, osmotic lysis, higher = more signal, called active from +8 up or from −8 down.
The nature of experiment [16]: plasmodial surface anion channel blockers, osmotic lysis – cell-based, P. falciparum Indochina, OD700, 18 h, primary screen (AID 1157). To be noted: P. falciparum Indochina infected erythrocytes, osmotic lysis OD700, 18 h; higher = more signal, called active from +8 up or from −8 down.
Experiment [17] can be described thus: S6 kinase pathway phospho-S6 level changes – cell-based, A549, cytoblot, luminescence, serum-stimulated, primary screen (AID 1158).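 Also: serum-stimulated A549 lung adenocarcinoma cells; signal is phosphorylated S6 detected by cytoblot immunostaining with HRP secondary.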 To be noted: 5 h, higher = more signal.
Experiment [18] addresses NADPH oxidase 2 (Homo sapiens) (UniProt P04839). In words: compounds shifting NOX2 Amplex Red fluorescence – cell-based, HEK293-NOX2, PMA-stimulated, NOX inhibitor project, primary screen (AID 1159). Also: test concentration not given here. To be noted: 45 min, higher = more signal, called active from +8 up or from −8 down.
In experiment [19] the target is NADPH oxidase 4 (Homo sapiens) (UniProt Q9NPH5). In words: compounds shifting NOX4 Amplex Red fluorescence – cell-based, HEK293-NOX4, tetracycline-induced, NOX inhibitor project, primary screen (AID 1160). To be noted: HEK293-NOX4, Amplex Red H2O2 fluorescence, 45 min; higher = more signal, called active from +8 up or from −8 down.
NADPH oxidase 4 (Homo sapiens), sequence (Q9NPH5 whole entry, looked up): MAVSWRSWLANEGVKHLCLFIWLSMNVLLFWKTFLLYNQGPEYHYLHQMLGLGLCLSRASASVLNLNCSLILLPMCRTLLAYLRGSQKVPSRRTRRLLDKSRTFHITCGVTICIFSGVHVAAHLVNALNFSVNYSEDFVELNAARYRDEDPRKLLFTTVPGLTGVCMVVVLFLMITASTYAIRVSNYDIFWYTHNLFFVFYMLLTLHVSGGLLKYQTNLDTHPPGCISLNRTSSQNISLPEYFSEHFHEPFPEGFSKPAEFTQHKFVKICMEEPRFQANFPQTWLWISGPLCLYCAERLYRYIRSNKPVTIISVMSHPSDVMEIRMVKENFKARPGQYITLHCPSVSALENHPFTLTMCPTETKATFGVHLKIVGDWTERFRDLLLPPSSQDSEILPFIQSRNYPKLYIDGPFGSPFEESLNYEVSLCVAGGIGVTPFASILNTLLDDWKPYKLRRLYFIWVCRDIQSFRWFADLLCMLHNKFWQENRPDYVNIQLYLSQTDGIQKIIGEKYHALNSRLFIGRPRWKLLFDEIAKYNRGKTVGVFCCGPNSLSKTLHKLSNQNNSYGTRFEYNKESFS
Experiment [20] deals with NADPH oxidase 5 (Homo sapiens) (UniProt Q96PH1). Kind of experiment: compounds shifting NOX5 Amplex Red fluorescence – cell-based, HEK293-NOX5, NOX inhibitor project, primary screen (AID 1161). To be noted: HEK293-NOX5, ionomycin, 45 min, higher = more signal.
NADPH oxidase 5 (Homo sapiens), sequence (Q96PH1 whole entry, looked up): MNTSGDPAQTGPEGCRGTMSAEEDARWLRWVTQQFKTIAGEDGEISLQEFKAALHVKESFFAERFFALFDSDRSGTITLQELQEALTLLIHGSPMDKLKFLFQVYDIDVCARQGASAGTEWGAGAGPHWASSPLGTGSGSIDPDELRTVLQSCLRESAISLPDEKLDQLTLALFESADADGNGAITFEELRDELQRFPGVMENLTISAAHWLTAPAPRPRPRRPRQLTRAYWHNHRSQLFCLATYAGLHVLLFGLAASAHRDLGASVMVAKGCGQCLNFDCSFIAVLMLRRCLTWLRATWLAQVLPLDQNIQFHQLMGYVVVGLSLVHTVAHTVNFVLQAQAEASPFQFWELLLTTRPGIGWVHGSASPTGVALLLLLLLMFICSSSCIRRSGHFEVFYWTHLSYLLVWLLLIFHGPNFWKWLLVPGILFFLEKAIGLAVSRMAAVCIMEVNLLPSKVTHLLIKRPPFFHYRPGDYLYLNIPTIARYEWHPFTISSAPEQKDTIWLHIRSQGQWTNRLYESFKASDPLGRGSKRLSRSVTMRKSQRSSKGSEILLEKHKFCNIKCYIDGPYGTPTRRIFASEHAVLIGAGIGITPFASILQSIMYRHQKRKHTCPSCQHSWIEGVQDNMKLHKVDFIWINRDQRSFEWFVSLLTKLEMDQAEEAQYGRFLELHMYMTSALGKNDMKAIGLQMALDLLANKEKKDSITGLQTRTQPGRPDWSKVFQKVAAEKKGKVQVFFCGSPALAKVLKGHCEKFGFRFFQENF

Calls of active or inactive are those of the source. Unless noted, no rule for the calls is given here.

NADPH oxidase 2 (Homo sapiens), sequence (P04839 whole entry, looked up): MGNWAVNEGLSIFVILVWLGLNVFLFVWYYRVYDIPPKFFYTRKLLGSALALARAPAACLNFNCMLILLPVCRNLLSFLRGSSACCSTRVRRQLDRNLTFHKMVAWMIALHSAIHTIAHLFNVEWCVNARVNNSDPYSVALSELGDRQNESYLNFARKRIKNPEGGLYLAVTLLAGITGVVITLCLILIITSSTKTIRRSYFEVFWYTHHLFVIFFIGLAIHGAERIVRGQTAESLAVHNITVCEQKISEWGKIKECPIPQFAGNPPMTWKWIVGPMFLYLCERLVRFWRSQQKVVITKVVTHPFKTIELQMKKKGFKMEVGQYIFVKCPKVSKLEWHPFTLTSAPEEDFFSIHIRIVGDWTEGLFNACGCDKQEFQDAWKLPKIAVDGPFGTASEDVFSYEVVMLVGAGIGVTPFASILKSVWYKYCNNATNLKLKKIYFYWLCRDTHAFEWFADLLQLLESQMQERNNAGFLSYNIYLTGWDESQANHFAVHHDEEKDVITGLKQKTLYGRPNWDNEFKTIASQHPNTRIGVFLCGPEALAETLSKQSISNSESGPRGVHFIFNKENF
Streptavidin (Streptomyces avidinii), sequence (P22629 whole entry, looked up): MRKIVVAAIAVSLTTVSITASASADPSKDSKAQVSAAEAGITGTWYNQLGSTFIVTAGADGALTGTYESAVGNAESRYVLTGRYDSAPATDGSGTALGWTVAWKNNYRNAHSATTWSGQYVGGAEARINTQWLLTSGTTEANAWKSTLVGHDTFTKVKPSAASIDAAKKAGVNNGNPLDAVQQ

In the case of `COC(=O)[C@H](C)NC(=O)CC=C[C@@H](C)[C@@H]1C=C[C@H](O)[C@@H](CO)O1`, the composite z-score in experiment [1] was 0.355; in experiment [6], 0.116; in [7] it was -0.0918; with Torsin-1A (Homo sapiens) [8] it was 0.945; with Torsin-1A (Homo sapiens) [9], 0.394; in experiment [10], 1.39. The same compound registered a composite z-score in experiment [12] of -0.269. In addition, the z-score was 0.301 (inactive) in experiment [2]; 1 (inactive) in experiment [3]; -0.434 (inactive) in [4]; 0.222 (inactive) in experiment [5]; 0.645 (inactive) in experiment [11]; -0.488 (inactive) in [13]. Besides, the z-score was 0.544 (inactive) in experiment [14]; -0.0002 (inactive) in experiment [15]; 0.0748 (inactive) in experiment [16]; 0.244 in experiment [17]; 0.534 (inactive) in experiment [18]; 0.62 (inactive) in [19]. Moreover, the z-score in experiment [20] is -0.231.
With `CCN1C(=O)[C@H]2[C@H]3[C@H](O)[C@H](O)CC(=NOC[C@@H](O)[C@H]4O[C@@H]5OC(C)(C)O[C@@H]5[C@H]4O)[C@@H]3CC[C@H]2C1=O`, the composite z-score is -0.0165 in [1]; 0.245 in experiment [6]; -0.246 in experiment [7]; 0.382 in the experiment with Torsin-1A (Homo sapiens) [8]; 0.205 in the experiment with Torsin-1A (Homo sapiens) [9]; 0.374 in experiment [10]. In experiment [12], the composite z-score was determined as 0.0445. Moreover, the z-score is 0.297 (inactive) in [2]; 0.685 (inactive) in experiment [3]; -0.975 (inactive) in experiment [4]; -0.799 (inactive) in experiment [5]; -0.352 (inactive) in experiment [11]; 0.158 (inactive) in experiment [13]. Moreover, the z-score in experiment [14] was 0.196 (inactive); in experiment [15] it was 0.151 (inactive); in [16], 0.318 (inactive); in experiment [17], -0.102; in experiment [18] it was -0.842 (inactive); in experiment [19] it was 0.162 (inactive). The z-score in experiment [20] amounted to 0.953.
On to `O=C1[C@H]2[C@H]3[C@H](O)[C@H](O)CC(=NO[C@@H]4O[C@H](CO)[C@@H](O)[C@H](O)[C@H]4O)[C@H]3CC[C@H]2C(=O)N1c1ccc(F)cc1F`, for which the composite z-score in [1] was 0.0816; in experiment [6] it was -0.695; in experiment [7], -0.0774; with Torsin-1A (Homo sapiens) [8], 0.835; in the experiment with Torsin-1A (Homo sapiens) [9], 0.189; in [10], -0.704. Moreover, in experiment [12], the composite z-score was determined as 0.0865. Besides, the z-score is -1.9 (inactive) in [2]; 1.42 (inactive) in experiment [3]; -0.837 (inactive) in experiment [4]; -0.0522 (inactive) in experiment [5]; -0.205 (inactive) in experiment [11]; 2.95 (inactive) in [13]. For the same compound, the z-score in experiment [14] is 0.454 (inactive); in experiment [15], 0.887 (inactive); in experiment [16], 0.159 (inactive); in experiment [17] it was -0.56; in experiment [18], -0.307 (inactive); in experiment [19], 0.73 (inactive). Also, the z-score in [20] was determined as 0.667.
Take `CC(CCN1CCCc2nc(C)c(C)cc21)=NO[C@H](C)c1cn([C@H](CO)Cc2ccccc2)nn1`: the composite z-score was 0.22 in [1]; -0.0592 in experiment [6]; 0.0487 in [7]; 1 with Torsin-1A (Homo sapiens) [8]; 0.25 with Torsin-1A (Homo sapiens) [9]; 1.04 in [10]. In [12], this compound came in with a composite z-score of 0.0402. Further, the z-score in experiment [2] was -0.535 (inactive); in experiment [3], 0.13 (inactive); in experiment [4], 2.77 (inactive); in [5], -0.245 (inactive); in experiment [11] it was 0.115 (inactive); in experiment [13] it was 5.14 (inactive). Moreover, the z-score is 0.985 (inactive) in experiment [14]; 2.45 (inactive) in [15]; 0.638 (inactive) in [16]; -0.0039 in experiment [17]; -0.443 (inactive) in [18]; -0.076 (inactive) in experiment [19]. Besides, the z-score in [20] came out at 0.863.
In the case of `CCOC(=O)CCN1C(=O)[C@H]2[C@@H]3C(=CC[C@H]2C1=O)C(=O)[C@H]1O[C@H]1[C@H]3O`, the composite z-score was -0.544 in [1]; -0.7 in experiment [6]; -0.253 in experiment [7]; -0.47 in the experiment with Torsin-1A (Homo sapiens) [8]; 0.914 with Torsin-1A (Homo sapiens) [9]; -0.87 in [10]. The compound further showed a composite z-score in experiment [12] of -0.284. The z-score in [2] is -5.94 (inactive); in experiment [3] it was 0.737 (inactive); in experiment [4] it was 0.79 (inactive); in experiment [5] it was 28.7 (active); in experiment [11] it was 0.244 (inactive); in [13], 3.05 (inactive). Further, the z-score in experiment [14] was 0.673 (inactive); in experiment [15] it was 0.587 (inactive); in [16], 0.254 (inactive); in [17] it was 0.642; in experiment [18], 0.955 (inactive); in experiment [19], 0.35 (inactive). Moreover, the z-score in [20] was determined as 0.38.
